Results published in PubChem BioAssay (Tox21).
Inconclusive results are not listed. Activity calls are given as the source filed them. Unless noted, calls come from the whole dose curve; as a rule, active = well fitted curve in the direction sought with a large enough effect in the repeat runs; inconclusive = weak or mixed curves; inactive = no such curve, though single readings can be large; an effect the other way counts as inactive or inconclusive.

Key:
[1] = molecular target: Nuclear receptor subfamily 1 group I member 3 (Homo sapiens) (UniProt Q14994); assay: qHTS assay to identify small molecule agonists of the constitutive androstane receptor (CAR) signaling pathway (AID 1224839); note: nearly all actives have a fitted effect of over 15% in size; note: potency is the fitted concentration of half-maximal effect
Chain of Nuclear receptor subfamily 1 group I member 3 (Homo sapiens) (Q14994 whole entry, looked up): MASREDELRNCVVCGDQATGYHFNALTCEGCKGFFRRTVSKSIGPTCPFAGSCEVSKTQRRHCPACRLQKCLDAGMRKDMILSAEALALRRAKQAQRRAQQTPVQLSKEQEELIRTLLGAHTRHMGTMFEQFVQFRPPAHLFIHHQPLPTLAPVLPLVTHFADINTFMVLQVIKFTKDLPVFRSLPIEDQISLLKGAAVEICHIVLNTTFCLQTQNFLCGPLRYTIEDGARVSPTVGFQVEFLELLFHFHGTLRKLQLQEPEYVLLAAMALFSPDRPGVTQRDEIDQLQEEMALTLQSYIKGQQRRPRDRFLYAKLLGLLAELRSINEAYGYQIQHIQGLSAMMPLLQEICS
In short: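 Double-stable HepG2 cells (hCAR, CYP2B6-2.2kb) seeded 4 h before compound addition. Exposure 24 h with 0.75 uM PK11195 final. Luciferase detected by ONE-Glo.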

[2] = qHTS assay to identify small molecule antagonists of the estrogen related receptor signaling pathway with the pleiotropic PPARgamma coactivator (PGC) from Tox21 10K library - cell viability counter screen (AID 1224840; active = well fitted cell-killing curve with a large enough effect in the repeat runs, not every such curve was filed as active; note: nearly all actives have a fitted effect of over 40% in size; note: potency is the fitted concentration of half-maximal effect)
In short: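 Readout: fluorescence intensity from CellTiter-Fluor after 30 min at 37 C/5% CO2. Preceded by 17.5 h treatment of PGC/ERR cells with DMSO-dissolved compounds, added 6 h post-seeding.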

[3] = molecular target: Thyrotropin receptor (Homo sapiens) (UniProt P16473); assay: qHTS assay to identify small molecule agonists of the thyroid stimulating hormone receptor (TSHR) signaling pathway (AID 1224843; calls by dose curve; note: nearly all actives have a fitted effect of over 45% in size; note: potency is the fitted concentration of half-maximal effect)
Chain of Thyrotropin receptor (Homo sapiens) (P16473 whole entry, looked up): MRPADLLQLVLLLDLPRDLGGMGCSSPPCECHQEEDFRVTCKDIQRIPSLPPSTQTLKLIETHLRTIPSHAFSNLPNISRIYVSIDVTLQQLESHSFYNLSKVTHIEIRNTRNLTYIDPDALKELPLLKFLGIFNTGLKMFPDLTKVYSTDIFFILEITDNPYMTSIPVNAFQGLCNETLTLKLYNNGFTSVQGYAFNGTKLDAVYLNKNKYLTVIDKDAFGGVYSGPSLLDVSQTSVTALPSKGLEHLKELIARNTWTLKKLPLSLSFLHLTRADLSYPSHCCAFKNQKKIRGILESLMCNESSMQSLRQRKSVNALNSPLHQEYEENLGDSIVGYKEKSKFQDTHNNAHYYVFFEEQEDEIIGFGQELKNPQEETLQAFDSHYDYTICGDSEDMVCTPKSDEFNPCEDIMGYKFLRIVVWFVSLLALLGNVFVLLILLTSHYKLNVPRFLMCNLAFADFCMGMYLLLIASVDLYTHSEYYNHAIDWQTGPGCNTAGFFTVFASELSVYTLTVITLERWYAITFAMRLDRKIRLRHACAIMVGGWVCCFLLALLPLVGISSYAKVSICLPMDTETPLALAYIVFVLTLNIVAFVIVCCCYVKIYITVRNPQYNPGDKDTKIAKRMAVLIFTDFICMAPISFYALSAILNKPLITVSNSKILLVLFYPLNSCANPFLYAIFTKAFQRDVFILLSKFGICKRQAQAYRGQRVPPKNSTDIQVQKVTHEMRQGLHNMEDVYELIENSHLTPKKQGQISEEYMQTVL
In short: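 HEK293/TSHR, 800 cells/well; cpd 30 min RT; add cAMP-d2 + anti-cAMP-cryptate, 1 h RT; fluorescence read on plate reader. 15-pt titration, n=3.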

[4] = qHTS assay to identify small molecule agonists of the hypoxia (HIF-1) signaling pathway - cell viability counter screen (AID 1224844; calls by dose curve; note: nearly all actives have a fitted effect of over 50% in size; note: potency is the fitted concentration of half-maximal effect)
In short: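 In this counter screen, HRE-bla ME-180 cell viability after 17 hrs of compound exposure at 37C was read by CellTiter-Glo luminescence, multiplexed with the beta-lactamase reporter measurement.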

[5] = qHTS assay to identify small molecule agonists of the hypoxia (HIF-1) signaling pathway (AID 1224846; active = well fitted activation curve with a large enough effect in the signal ratio in the repeat runs, not every such curve was filed as active; the % refers to the signal ratio)
In short: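 ME-180 HRE-bla reporter cells; compounds in DMSO, 17 h at 37C; read-out beta-lactamase via CCF4-AM FRET.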

[6] = qHTS assay to identify small molecule agonists of H2AX - cell viability counter screen (AID 1224847; calls by dose curve; note: nearly all actives have a fitted effect of over 30% in size; note: potency is the fitted concentration of half-maximal effect; for activity change, negative = cytotoxicity: top concentration of the series differs between compounds)
In short: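 Quantitative HTS viability measurement: CHO-K1 wild-type cells in serum (10% FBS) medium, short 3 hr drug exposure at 37C with 0.76% DMSO, CellTiter-Glo luminescent detection.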

[7] = qHTS RealTime-Glo MT Cell Viability Assay in HepG2 cells - 24 hour (AID 1224867); note: nearly all actives have a fitted effect of over 50% in size; note: potency is the fitted concentration of half-maximal effect
In short: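 HepG2 cells were seeded at 600 cells/well together with NanoLuc luciferase and a cell-permeant prosubstrate, preincubated 5 h at 37 C/5% CO2, then pin-dosed with compounds in DMSO. Nonlytic luminescence from viable cells was read at each time point.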

[8] = qHTS RealTime-Glo MT Cell Viability Assay in HEK293 cells - 32 hour (AID 1224868); note: nearly all actives have a fitted effect of over 50% in size; note: potency is the fitted concentration of half-maximal effect; for activity change, negative = cytotoxic: top concentration of the series differs between compounds
In short: (§1)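 HEK293 cells were seeded at 600 cells/well together with NanoLuc luciferase and cell-permeant prosubstrate, preincubated 5 h at 37 C/5% CO2, then given compound in DMSO by pintool. Luminescence from viable-cell prosubstrate reduction was read repeatedly over 40 h.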

[9] = A CellTox Green Cytotoxicity Assay to monitor cytotoxicity in HEK293 cells - 0 hour (AID 1224869); note: nearly all actives have a fitted effect of over 50% in size; note: potency is the fitted concentration of half-maximal effect
In short: (§2)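 Real-time, in one plate: 600 HEK293 cells/well with dead-cell DNA dye, pinned compound after 5 h, 37 C incubation over 40 h; viable cells give no appreciable fluorescence.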

[10] = qHTS RealTime-Glo MT Cell Viability Assay in HepG2 cells - 40 hour (AID 1224870); note: nearly all actives have a fitted effect of over 50% in size; note: potency is the fitted concentration of half-maximal effect
In short: (§3)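 HepG2 cells (600/well) mixed with RealTime-Glo MT reagent, settled 5 h at 37 C/5% CO2 before compound addition. Nonlytic NanoLuc luminescence from viable-cell prosubstrate reduction read repeatedly during 40 h treatment at 37 C.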

[11] = A CellTox Green Cytotoxicity Assay to monitor cytotoxicity in HEK293 cells - 40 hour (AID 1224871); note: nearly all actives have a fitted effect of over 45% in size; note: potency is the fitted concentration of half-maximal effect
In short: as §2

[12] = qHTS RealTime-Glo MT Cell Viability Assay in HEK293 cells - 16 hour (AID 1224872); note: nearly all actives have a fitted effect of over 50% in size; note: potency is the fitted concentration of half-maximal effect; for activity change, negative = cytotoxicity: top concentration of the series differs between compounds
In short: as §1

[13] = qHTS RealTime-Glo MT Cell Viability Assay in HEK293 cells - 40 hour (AID 1224874); conditions: RealTime-Glo luminescence; max response: stronger effect = lower value; note: nearly all actives have a fitted effect of over 50% in size; note: potency is the fitted concentration of half-maximal effect
In short: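 Kinetic, non-lysing viability readout. Seed HEK293 (600/well) with reagent, incubate 5 h at 37 C/5% CO2, pin 23 nL compound in DMSO, incubate at 37 C, read luminescence at 0, 8, 16, 24, 32, 40 h.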

[14] = qHTS assay to identify small molecule antagonists of the estrogen related receptor signaling pathway with the pleiotropic PPARgamma coactivator (PGC) from Tox21 10K library (AID 1224841; call rule not given here; note: potency is the fitted concentration of half-maximal effect)
In short: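 One-Glo luminescence, measured after half an hour at room temperature, quantified reporter output of PGC/ERR cells. These had been plated at 2,000 per well, incubated 6 h, dosed with compounds in DMSO, then kept 18 h at 37 C.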

[15] = qHTS assay to identify small molecule agonists of the estrogen related receptor signaling pathway with the pleiotropic PPARgamma coactivator (PGC) from Tox21 10K library (AID 1224842); note: nearly all actives have a fitted effect of over 15% in size
In short: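 PGC/ERR reporter cell line, 2,000 cells per well, incubated 6 h at 37 C before 23 nL compound in DMSO was added. After 18 h at 37 C, One-Glo luminescence read following 30 min at room temperature.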

[16] = qHTS assay to identify small molecule agonists of H2AX (AID 1224845; active = well fitted activation curve with a large enough effect in the signal ratio in the repeat runs, not every such curve was filed as active; the % refers to the signal ratio; note: potency is the fitted concentration of half-maximal effect)
In short: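 Wild-type CHO-K1 cells, plated overnight, exposed 3hr at 37C to 15 concentrations (0.76% DMSO final). Lysed, then HTRF anti-pH2AX (S139) cryptate and anti-H2AX-d2 antibodies, 24 hr room temperature; 665/620 nm emission read.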

[17] = qHTS assay to identify small molecule antagonists of the estrogen related receptor (ERR) signaling pathway from Tox21 library (AID 1224848); note: nearly all actives have a fitted effect of over 50% in size; note: potency is the fitted concentration of half-maximal effect
In short: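 Compounds dissolved in DMSO are pin-transferred onto ERR reporter cells (2,000 per well) that have settled for 6 h at 37 C. Plates then incubate 18 h at 37 C before ONE-Glo luciferase reagent and a luminescence read 30 min later.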

[18] = qHTS assay to identify small molecule agonists of the estrogen related receptor (ERR) signaling pathway from Tox21 library (AID 1224849; calls by dose curve; note: nearly all actives have a fitted effect of over 15% in size); conditions: ERR reporter cell line, ONE-Glo luciferase, 18 h; at 92.4 µM (top of the series) unless noted
In short: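 Luciferase activity in ERR pathway reporter cells served as the agonist readout; exposure lasted 18 h at 37 C, with ONE-Glo detection after 30 min at room temperature.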

[19] = molecular target: Nuclear receptor subfamily 1 group I member 3 (Homo sapiens) (UniProt Q14994); assay: qHTS assay to identify small molecule antagonists of the constitutive androstane receptor (CAR) signaling pathway (AID 1224838); note: nearly all actives have a fitted effect of over 40% in size
In short: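 Inhibition of CITCO-driven (50 nM final) CYP2B6 reporter expression is measured in HepG2 cells stably carrying hCAR. Fifteen compound concentrations are applied for 24 h at 37 C, followed by luciferase luminescence.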

[20] = qHTS RealTime-Glo MT Cell Viability Assay in HepG2 cells - 8 hour (AID 1224873); note: nearly all actives have a fitted effect of over 55% in size
In short: as §3
% is set by controls: 0 for no effect and ±100 for the full control effect.

O=C1OCc2ccccc21
inactive: Potency [1] | Potency [2] | Potency [3] | Potency [4] | Potency [5] | Potency [6] | Potency [7] | Potency [8] | Potency [9] | Potency [10] | Potency [11] | Potency [12] | max response [13] 15.2%

O=C(O)C[C@H](O)C[C@H](O)/C=C/c1c(C2CC2)nc2ccccc2c1-c1ccc(F)cc1
inactive: activation [1] -6.78% [at 19 µM] | viability change, negative = cytotoxic [2] -0.117% [at 19 µM] | activity, negative = inhibition [14] 10.6% [at 19 µM] | activation [15] -0.0293% [at 19 µM] | activation [3] -24.9% [at 19 µM] | activation (H2AX phosphorylation) [16] -2.12% [at 31.6 µM] | activation [5] 0.144% [at 15.8 µM] | activity change, negative = cytotoxicity [6] -0.332% [at 31.6 µM] | activity, negative = inhibition [17] 60.7% [at 19 µM] | activity change, negative = cytotoxicity [7] -20.3% [at 15.8 µM] | activity change, negative = cytotoxic [8] -6.08% [at 15.8 µM] | cytotoxicity [9] -2.87% [at 15.8 µM] | activity change, negative = cytotoxic [10] -27.7% [at 15.8 µM] | cytotoxicity increase [11] 1.42% [at 15.8 µM] | activity change, negative = cytotoxicity [12] 7.11% [at 15.8 µM] | max response [13] -20.4%
active: activity change, positive = activation [18] 31.2% [at 19 µM]

CO[Si](OC)(c1ccccc1)c1ccccc1
inactive: Potency [1] | Potency [2] | Potency [15] | Potency [3] | Potency [6] | activity change, positive = activation [18] -12.9% | Potency [7] | Potency [8] | Potency [9] | Potency [10] | Potency [11] | Potency [12] | max response [13] -18.7%

CCN(CC)c1ccc2c(c1)Oc1cc(N(CC)CC)ccc1C21OC(=O)c2ccccc21
active: Potency [6] 15.6 µM | Potency [9] 19 µM | Potency [11] 16.9 µM
inactive: Potency [19] | Potency [1] | Potency [5] | Potency [7] | Potency [10]

CCCCCCCCSCc1cc(C)c(O)c(CSCCCCCCCC)c1
inactive: Potency [1] | Potency [2] | Potency [14] | Potency [15] | Potency [3] | Potency [4] | Potency [16] | Potency [5] | Potency [6] | Potency [17] | activity change, positive = activation [18] 3.09% | Potency [7] | Potency [8] | Potency [9] | Potency [10] | Potency [11] | Potency [20] | max response [13] -17.7%

Cc1ccc(Cl)c(N)c1Cl
inactive: Potency [1] | Potency [2] | Potency [15] | Potency [17] | activity change, positive = activation [18] -0.961% | Potency [7] | Potency [8] | Potency [9] | Potency [12] | max response [13] -1.11%

Nc1ccc(F)c([N+](=O)[O-])c1
inactive: Potency [1] | Potency [2] | Potency [15] | Potency [3] | Potency [4] | Potency [16] | Potency [5] | Potency [6] | activity change, positive = activation [18] -30.4% | Potency [7] | Potency [8] | Potency [9] | Potency [10] | Potency [11] | Potency [12] | max response [13] 4.61%
active: Potency [14] 30.6 µM | Potency [17] 34.4 µM

ClC(c1ccccc1)(c1ccccc1)c1ccccc1
active: Potency [1] 21.7 µM
inactive: Potency [19] | Potency [4] | Potency [16] | Potency [5] | Potency [6] | Potency [7] | Potency [8] | Potency [9] | Potency [10] | Potency [11] | Potency [12] | max response [13] -24.6%

C=C1CC[C@H]2O[C@]2(C)CC[C@@H]2[C@@H]1CC2(C)C
inactive: Potency [1] | Potency [2] | Potency [14] | Potency [15] | Potency [3] | Potency [4] | Potency [16] | Potency [5] | Potency [6] | Potency [17] | activity change, positive = activation [18] 2.38% | Potency [7] | Potency [9] | Potency [10] | Potency [11]

O=C(N[C@H](CO)[C@H](O)c1ccc([N+](=O)[O-])cc1)C(Cl)Cl
inactive: Potency [19] | Potency [4] | Potency [16] | Potency [6] | Potency [7] | Potency [9] | Potency [10] | Potency [11] | Potency [20]

Cc1cc(Br)ccc1NC(=O)CCl
inactive: Potency [1] | Potency [15] | Potency [3] | Potency [6] | activity change, positive = activation [18] -79.8% | Potency [9]
active: Potency [2] 15.4 µM | Potency [14] 6.11 µM | Potency [4] 21.9 µM | Potency [17] 15.4 µM | Potency [8] 24.5 µM | Potency [10] 43.6 µM | Potency [11] 30.9 µM | Potency [12] 38.9 µM | Potency [13] 19.5 µM

Oc1ccc(C2(c3ccc(O)c(C4CCCCC4)c3)CCCCC2)cc1C1CCCCC1
active: Potency [2] 61.1 µM | Potency [14] 54.5 µM | Potency [3] 6.86 µM | Potency [4] 12.3 µM | Potency [16] 22.5 µM | Potency [6] 22.5 µM | Potency [17] 38.6 µM | Potency [7] 34.7 µM | Potency [8] 38.9 µM | Potency [10] 34.7 µM | Potency [12] 43.6 µM | Potency [13] 24.5 µM
inactive: Potency [1] | Potency [15] | activity change, positive = activation [18] -70.3% | Potency [9] | Potency [11]

CC1=C(/C=C/C(C)=C/C=C/C(C)=C\C(=O)O)C(C)(C)CCC1
inactive: Potency [2] | Potency [6] | Potency [7] | Potency [9] | Potency [10] | Potency [12]
active: Potency [1] 27.4 µM | Potency [4] 34.8 µM

CSc1ccc(O)cc1C
inactive: Potency [19] | Potency [14] | Potency [15] | Potency [6] | Potency [17] | activity change, positive = activation [18] -0.368% | Potency [7] | Potency [9] | Potency [10] | Potency [11] | Potency [12] | Potency [20]
active: Potency [16] 113 µM

Cc1c(Cl)c(=O)oc2cc(O)ccc12
active: Potency [8] 43.6 µM | Potency [12] 49 µM | Potency [13] 43.6 µM
inactive: Potency [19] | Potency [3] | Potency [4] | Potency [6] | Potency [7] | Potency [9] | Potency [10] | Potency [11] | Potency [20]

N#Cc1ccc(C/C(=N/NC(=O)Nc2ccc(OC(F)(F)F)cc2)c2cccc(C(F)(F)F)c2)cc1
inactive: Potency [1] | Potency [2] | Potency [3] | Potency [16] | Potency [6] | Potency [8] | Potency [9] | Potency [11] | Potency [12] | Potency [20]
